Records with an inconclusive call do not appear. Activity calls are given as the source filed them. The call rests on the fitted dose curve; in most records, active means well fitted curve in the direction sought with a large enough effect; inconclusive means small, poorly fitted or top-dose-only effect, or another doubt; inactive means no such curve, though single readings can be large; an effect the other way counts as inactive or inconclusive.
Assays:
[1] = tested on: HACAT; test: qHTS assay to identify novel small-molecules to repurpose for Merkel cell carcinoma treatment (AID 1296009); details: MCC and control cell lines, CellTiter-Glo viability, 72 h; at 44.8 µM (top of the series) unless noted; further: nearly all actives have a fitted effect of over 60% in size
Summary of the method: (§1)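 CellTiter-Glo luminescence after 72 hr compound exposure at 37 degree celsius gave cell viability. Libraries NPC and MIPE were run as 8- and 11-point dose responses; RLUs normalized to DMSO (negative) and no-cell (cytotoxicity) controls.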

[2] = tested on: NIH3T3; test: as above; details: MCC and control cell lines, CellTiter-Glo viability, 72 h; at 44.8 µM (top of the series) unless noted
Summary of the method: as §1

[3] = tested on: C33A; test: Primary qHTS to identify gynecologic anti-cancer compounds using libraries of approved drugs and bioactive compounds (AID 1345084); details: Gynecologic cancer cell panel viability, ATPlite luminescence, 48 h; series mostly up to 57.5 µM; further: on the % scale 0 is the no-effect control and ±100 the full control effect; nearly all actives have a fitted effect of over 55% in size
Summary of the method: (§2)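 Five-concentration response, 48 h; readout is ATP-driven luciferase luminescence.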

[4] = tested on: CAOV3; test: as above; details: Gynecologic cancer cell panel viability, ATPlite luminescence, 48 h; series mostly up to 57.5 µM
Summary of the method: as §2

[5] = tested on: CASKI; test: as above; details: Gynecologic cancer cell panel viability, ATPlite luminescence, 48 h; series mostly up to 57.5 µM
Summary of the method: as §2

[6] = tested on: Es-2; test: as above; details: Gynecologic cancer cell panel viability, ATPlite luminescence, 48 h; series mostly up to 57.5 µM
Summary of the method: as §2

[7] = tested on: Hek293T; test: as above; details: Gynecologic cancer cell panel viability, ATPlite luminescence, 48 h, control line for the selectivity index; series mostly up to 57.5 µM
Summary of the method: as §2

[8] = tested on: JEG-3; test: as above; details: Gynecologic cancer cell panel viability, ATPlite luminescence, 48 h; series mostly up to 57.5 µM
Summary of the method: as §2

[9] = tested on: HeLa; test: as above; details: Gynecologic cancer cell panel viability, ATPlite luminescence, 48 h; series mostly up to 57.5 µM
Summary of the method: as §2

O=C(O)c1ccc(NC(=O)[C@H](CC2CCCC2)n2cnc(C(F)(F)F)c2)nc1
inactive: outcome [1] | outcome [2] | Potency [3] | Potency [4] | outcome [5] | Potency [6] | Potency [7] | Potency [8]

CC1(C)CCC2(C(=O)O)C(O)CC3(C)C(=CCC4C5(C)CCC(OC6OC(CO)C(O)C(O)C6OC6OC(CO)C(O)C(O)C6OC6OCC(O)(CO)C6O)C(C)(C)C5CCC43C)C2C1 (stereo not drawn)
inactive: outcome [1] inactive [at 9.27 µM] | outcome [2] inactive [at 9.27 µM] | activity change, negative = cytotoxicity [3] -3% [at 11.6 µM] | activity change, negative = cytotoxicity [4] 12.3% [at 11.6 µM] | activity change, negative = cytotoxicity [5] -10.6% [at 11.6 µM] | activity change, negative = cytotoxicity [6] -1.15% [at 11.6 µM] | activity change, negative = cytotoxicity [7] 13.1% [at 11.6 µM] | activity change, negative = cytotoxicity [8] -1.43% [at 11.6 µM]

COc1ccc(C2OCC3C(c4cc(OC)c5c(c4)OCO5)OCC23)cc1OC (stereo not drawn)
inactive: outcome [1] inactive [at 17.4 µM] | outcome [2] inactive [at 17.4 µM] | Potency [3] | Potency [4] | outcome [5] | Potency [6] | Potency [9] | Potency [7] | Potency [8]

COc1ccc(C2(O)c3c(ccc4c3OC(C)(CCC=C(C)C)C=C4)NC(=O)C2OC)cc1 (stereo not drawn)
inactive: outcome [1] inactive [at 17.4 µM] | outcome [2] inactive [at 17.4 µM] | Potency [3] | Potency [4] | Potency [6] | Potency [9] | Potency [7] | Potency [8]

C/C=C(\C)C(=O)OC[C@H]1O[C@H](O[C@H]2O[C@H](CO)[C@@H](O)[C@H](O)[C@H]2O[C@@H]2O[C@H](CO)[C@@H](O)[C@H](O)[C@H]2O)[C@H](O[C@@H]2O[C@H](CO)[C@@H](O)[C@H](O)[C@H]2O)[C@@H](O)[C@@H]1O
inactive: outcome [1] inactive [at 17.4 µM] | outcome [2] inactive [at 17.4 µM] | Potency [3] | Potency [4] | outcome [5] | Potency [6] | Potency [9] | Potency [7] | Potency [8]

CC(C)Oc1ccc(-c2nc(-c3cccc4c3CCC4NCCC(=O)O)no2)cc1C#N (stereo not drawn)
inactive: outcome [1] | outcome [2] | Potency [3] | Potency [4] | outcome [5] | Potency [6] | Potency [9] | Potency [7] | Potency [8]

CC1(C)CC[C@]2(C(=O)O[C@@H]3O[C@H](CO)[C@@H](O)[C@H](O)[C@H]3O)CC[C@]3(C)C(=CCC4[C@@]5(C)CC[C@H](OC6OC(C(=O)O)C(OC7OC(CO)C(O)C(O)C7O)C(O)C6O)C(C)(C)C5CC[C@]43C)C2C1 (stereo partly drawn)
inactive: outcome [1] inactive [at 9.27 µM] | outcome [2] inactive [at 9.27 µM] | activity change, negative = cytotoxicity [3] 1.52% [at 11.6 µM] | activity change, negative = cytotoxicity [5] 15.2% [at 11.6 µM] | activity change, negative = cytotoxicity [6] 1.85% [at 11.6 µM] | activity change, negative = cytotoxicity [9] 2.77% [at 11.6 µM] | activity change, negative = cytotoxicity [7] 10.4% [at 11.6 µM] | activity change, negative = cytotoxicity [8] 9.79% [at 11.6 µM]

OC[C@@]1(O)CO[C@@H](OC[C@H]2O[C@@H](OCc3ccccc3)[C@H](O)[C@@H](O)[C@@H]2O)[C@@H]1O
inactive: outcome [1] inactive [at 17.4 µM] | outcome [2] inactive [at 17.4 µM] | Potency [3] | Potency [4] | outcome [5] | Potency [6] | Potency [9] | Potency [7] | Potency [8]

COc1cc(O)c2c(c1Cl)CC(C)OC2=O (stereo not drawn)
inactive: outcome [1] | outcome [2] | Potency [3] | Potency [4] | outcome [5] | Potency [6] | Potency [9] | Potency [7] | Potency [8]

CC1CCC2(C(=O)O)CCC3(C)C(=CCC4C5(C)C[C@@H](O)[C@@H](O)C(C)(CO)C5CCC43C)C2C1(C)O (stereo partly drawn)
inactive: outcome [1] inactive [at 17.4 µM] | outcome [2] inactive [at 17.4 µM] | Potency [3] | Potency [4] | outcome [5] | Potency [6] | Potency [9] | Potency [7] | Potency [8]

Nc1c(-c2ccccc2)nc(Cl)c2c(O)n[nH]c(=O)c12
inactive: outcome [1] | outcome [2] | Potency [3] | Potency [4] | outcome [5] | Potency [6] | Potency [9] | Potency [7] | Potency [8]

COC(=O)c1[nH]c(=O)c2ccccc2c1-c1ccc[nH]1
inactive: outcome [1] | outcome [2] | Potency [3] | Potency [4] | outcome [5] | Potency [9] | Potency [8]

CC1CC(=O)C2C(O)(C1)CC(O)C13OC1c1c(O)cccc1C(=O)C23O (stereo not drawn)
inactive: outcome [1] | outcome [2] | Potency [3] | Potency [4] | outcome [5] | Potency [6] | Potency [9] | Potency [8]

O=c1[nH]ccc2nc(-c3ccc(CN4CCC(c5nc(-c6ccccn6)n[nH]5)CC4)cc3)c(-c3ccccc3)cc12
inactive: outcome [1] | outcome [2] | Potency [3] | Potency [4] | outcome [5] | Potency [6] | Potency [9] | Potency [8]
